The values that follow come from PubChem BioAssay (NCATS).

Records with an inconclusive call do not appear. Values without a mark were called inactive. Activity calls are given as the source filed them. Calls follow the shape of the full dose curve.
Potency is read from the fitted curve at half-maximal effect.

Cytochrome P450 1A2 (Homo sapiens), sequence (P05177 whole entry, looked up): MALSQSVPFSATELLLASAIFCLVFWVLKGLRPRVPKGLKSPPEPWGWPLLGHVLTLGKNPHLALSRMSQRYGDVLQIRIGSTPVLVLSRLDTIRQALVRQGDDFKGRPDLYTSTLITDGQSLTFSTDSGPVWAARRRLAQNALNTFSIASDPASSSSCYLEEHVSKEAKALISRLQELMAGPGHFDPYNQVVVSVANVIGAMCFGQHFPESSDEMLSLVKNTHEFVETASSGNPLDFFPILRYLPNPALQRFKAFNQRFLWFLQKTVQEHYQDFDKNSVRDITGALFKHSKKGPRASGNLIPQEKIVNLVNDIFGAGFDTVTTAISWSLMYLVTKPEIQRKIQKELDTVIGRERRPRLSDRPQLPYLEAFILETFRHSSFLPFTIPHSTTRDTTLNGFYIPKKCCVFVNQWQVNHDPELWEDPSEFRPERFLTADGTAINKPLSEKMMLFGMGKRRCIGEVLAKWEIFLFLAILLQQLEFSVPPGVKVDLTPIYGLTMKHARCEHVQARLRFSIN

This assay concerns the target Cytochrome P450 1A2 (Homo sapiens) (UniProt P05177). Put plainly: p450-cyp1a2 (AID 410).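 As to activity change, negative = inhibition: -100% = full effect of reference inhibitor.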 To be noted: recombinant CYP1A2, luciferin-ME demethylation, luminescence; series mostly up to 11.4 µM; activity change, negative = inhibition: at the top concentration. How it is done: The P450 gene superfamily is involved in metabolism and the clearance of xenobiotics. This assay used human CYP1A2 to measure the demethylation of luciferin 6' methyl ether (Luciferin-ME; Promega-Glo) to luciferin. The luciferin is then measured by luminescence after the addition of a luciferase detection regeant. Luciferin-ME concentration in the assay was equal to its Km for CYP1A2.
NCGC Assay Protocol Summary:
Two uL of enzyme and substrate mix (final concentrations: 20nM CYP1A2, 100uM Luciferin-ME, 100mM KPO4) were dispensed into a white, solid bottom 1536-well microtiter plate. 23nL of compound was transferred by a pin tool. The plate was incubated at room temperature for 10 min. Two uL of an NADPH regeneration solution (Promega supplied reagent) was dispensed and the reaction was allowed to continue for 60 min at room temperature. Then the reaction was stopped by reconstituted detection reagent. After another 20 min of incubation the plate was read on the ViewLux (Perkin Elmer) at 60 sec exposure and 2x2 binning. This protocol was carried out with Promega-Glo reagents and further information can be found at http://www.promega.com/tbs/tb325/tb325.pdf. Data were normalized to the to AC100 inhibition (57 uM furafylline).
Turning to `NCCSS(=O)(=O)CCN`, the activity change, negative = inhibition is -17.1% [at 2.29 µM]. As for `O=C(O)C(=Cc1ccc(-c2ccccc2)cc1)C(=O)O`, the Potency was 0.794 µM (active). For the compound `O[C@@H](C1=C/C(=C\c2ccncc2)c2ccccc21)c1ccncc1`, the Potency is 0.1 µM (active).

For the compound `C[N+](C)(C)c1nc(N)nc2c1ncn2[C@H]1O[C@@H](CO)[C@@H](O)[C@H]1O`, the activity change, negative = inhibition is -4.9% [at 2.29 µM]. Still for that read-out and setting: the value for `CC(C)(C)NCC[C@@H](O)c1cc(C(F)(F)F)nc2c(C(F)(F)F)cccc12` was -9.9% [at 2.29 µM]; that for `Cc1cc(Cl)ccc1OCC(=O)Nc1nc(N)nc(N)n1` was 2.1% [at 2.29 µM].

As to `c1ccc2c(c1)-c1ccccc1C2N1CC2CCC(CC2)C1`, the Potency is 0.501 µM (active). In the case of `CN(C(=O)c1ccncc1)c1ccccc1`, the “activity change, negative = inhibition” value was -13.8%. The same measure, in the same setting: the value for `O=C(O)CCC/C=C\C[C@H]1[C@@H](/C=C\[C@@H](O)C2Cc3ccccc3C2)[C@H](F)C[C@H]1O` was -19.9% [at 57 µM].

With `NC(N)=N[C@@H]1C(O)[C@H](N=C(N)N)[C@@H](O)C(O)[C@H]1O` (stereo not given in full), the activity change, negative = inhibition is -4.9% [at 2.29 µM]. As for `COC(=O)[C@](C)(N)Cc1ccc(O)cc1`, the “activity change, negative = inhibition” value is 2.4% [at 57 µM]. As to `Nc1nc(N)nc(CCCCc2nc(N)nc(N)n2)n1`, the activity change, negative = inhibition was 8.1% [at 2.29 µM]. With `N/N=C1/CC(=O)NC(=O)N1`, the Potency is 0.631 µM (active). Regarding `O=[N+]([O-])c1ccc([C@@H](Nc2ccccc2)c2ccc3cccnc3c2O)cc1`, the activity change, negative = inhibition is -21.3% [at 2.29 µM]. On to `CCN1/C(=C\C(C)=O)Sc2ccc(OC)cc21`, for which the Potency is 0.631 µM (active). On to `C[C@H]1CN(S(=O)(=O)c2cccc3cnccc23)CCN1`, for which the “activity change, negative = inhibition” value is -7.1% [at 57 µM]. Turning to `C[C@@]12CC(=O)[C@@H]3[C@@H](CCC4=CC(=O)CC[C@]43C)[C@@H]1CC=C2CC(=O)O`, the “activity change, negative = inhibition” value was -17%. On the same count and under the same terms, the value for `O=C(O)CCCSc1nc2ccccc2s1` was -16.9%. Take `O=[N+]([O-])c1cccc(/C=N\Nc2ccc3ccccc3n2)c1O`: the Potency was 0.794 µM (active). With `CS[C@@H](CC(=O)O)C(=O)O`, the “activity change, negative = inhibition” value was 6.1%.

Turning to `CN(CCc1ccccn1)c1ccc2c(c1)C(=O)c1ccccc1-2`, the Potency was 0.158 µM (active).

Regarding `CCC(=O)OCN1C(=O)C=CC1=O`, the Potency is 3.16 µM (active). On the same count and under the same terms, under `COCCn1c(=O)c(-c2ccc(OC)cc2)nc2cnc(OC)nc21` stands 3.16 µM (active). Regarding `CN1CCN(c2ncc3nc(-c4ccccc4)c(=O)n(Cc4ccc(F)cc4)c3n2)CC1`, the “activity change, negative = inhibition” value is -20% [at 57 µM]. Regarding `N#C/C(=C\NC(=S)c1ccncc1)c1nc2ccccc2s1`, the Potency was 3.16 µM (active). The same measure, in the same setting: the value for `CCOC(=O)Nc1nc(-c2ccccc2)c(C)s1` was 0.2 µM (active).

In the case of `Nc1nc(N)c2nc(CNc3ccc(C(=O)N[C@H](CCC(=O)O)C(=O)O)cc3)cnc2n1`, the “activity change, negative = inhibition” value is -19.4% [at 57 µM]. Consider `CC(CCN)(CCN)[N+](=O)[O-]`, for which the “activity change, negative = inhibition” value is -10.4%.

Consider `Oc1c(CN2CCOCC2)ccc(CN2CCOCC2)c1O`, for which the activity change, negative = inhibition is -11.9% [at 2.29 µM]. Regarding `O=C(Oc1ccc2c(c1)CN(Cc1ccccc1)CO2)c1ccccc1`, the activity change, negative = inhibition is -14.3% [at 2.29 µM]. Take `Oc1ccc2ccccc2c1C=NCc1c(O)ccc2ccccc12`: the Potency is 1.58 µM (active). Turning to `COc1ccc([C@H](O)c2ccccn2)cc1`, the “activity change, negative = inhibition” value was -16%.

On to `O=C(O)CC[C@@]1(c2ccccc2)NC(=O)NC1=O`, for which the “activity change, negative = inhibition” value was -11.4%.

With `CN(C)CCCc1c2ccccc2nc2ccc(Cl)cc12`, the Potency was 3.98 µM (active). The same measure, in the same setting: the value for `Cn1c(=O)c2[nH]c(SCCN3CCOCC3)nc2n(C)c1=S` was 0.631 µM (active). With `Cn1ncc2c(Cl)ncnc21`, the “activity change, negative = inhibition” value is -5.2%. Same read-out and setting: under `CCN(CC(=O)O)CC(=O)O` stands -5.2%. In the case of `COc1cc2c(cc1OC)C(CCN)=NCC2`, the Potency was 5.01 µM (active).

In the case of `C=C(C)CNCCN`, the activity change, negative = inhibition was 2.2% [at 2.29 µM].

Take `Cn1c(=O)c2[nH]c(CSCc3ccccc3)nc2n(C)c1=O`: the activity change, negative = inhibition was -15.4% [at 2.29 µM].
